Bioassay records (PubChem BioAssay)
gsp antagonist: antagonists of gsp mutant (McCune-Albright syndrome). Potency, µM (titrated, usually from 76.9 µM), most hits filed as inhibitors. gsp-mutant cells, cAMP HTRF, 30 min. 340,000 compounds, 0.4% hits; calls by dose curve; cell line not stated here;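 also: intracellular cAMP measured with PDE inhibitor Ro 20-1724 present during compound exposure; nearly all actives have a fitted effect of over 65% in size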
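HTRF cAMP read-out (cAMP-d2 plus anti-cAMP antibody-K in lysis buffer, 30 min RT). Before lysis, cells are exposed to compounds with […] for 30 min at 37C in DPBS containing Ca/Mg, BSA and Tween 20.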
pAkt inh: inhibitors of Akt phosphorylation; Neuro2A IGF-stimulated pAkt S473 HTRF, 20 min; active compounds read low; activity change, % for hits at 50 µM; 360,000 compounds, 0.32% hits; in the data active = activity change below about -80%; inconclusive = mostly about -51% to -80%
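Neuro2A cells (4,500/well, DMEM with 0.5% FBS) were treated with compound at a single 50 µM final concentration, stimulated with 6 nM IGF for 20 min at 37 °C, and lysed. Phospho-Akt Ser473 was read by HTRF as 665/615 ratio ×10^4.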
RXFP1 antag: RXFP1 (human) relaxin receptor antagonism | 350,000 compounds, 0.59% hits | activity change, negative = inhibition, % at 57.5 µM | AID 1259400 | HEK293-RXFP1, relaxin-stimulated cAMP HTRF, 30 min; active compounds read low;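 active = activity change of -60% or lower, but not beyond a set lower limit; inconclusive = change between -60% and -40%, or beyond the set limit; inactive = change above -40%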
Target sequence (Q9HBX9 whole entry, looked up): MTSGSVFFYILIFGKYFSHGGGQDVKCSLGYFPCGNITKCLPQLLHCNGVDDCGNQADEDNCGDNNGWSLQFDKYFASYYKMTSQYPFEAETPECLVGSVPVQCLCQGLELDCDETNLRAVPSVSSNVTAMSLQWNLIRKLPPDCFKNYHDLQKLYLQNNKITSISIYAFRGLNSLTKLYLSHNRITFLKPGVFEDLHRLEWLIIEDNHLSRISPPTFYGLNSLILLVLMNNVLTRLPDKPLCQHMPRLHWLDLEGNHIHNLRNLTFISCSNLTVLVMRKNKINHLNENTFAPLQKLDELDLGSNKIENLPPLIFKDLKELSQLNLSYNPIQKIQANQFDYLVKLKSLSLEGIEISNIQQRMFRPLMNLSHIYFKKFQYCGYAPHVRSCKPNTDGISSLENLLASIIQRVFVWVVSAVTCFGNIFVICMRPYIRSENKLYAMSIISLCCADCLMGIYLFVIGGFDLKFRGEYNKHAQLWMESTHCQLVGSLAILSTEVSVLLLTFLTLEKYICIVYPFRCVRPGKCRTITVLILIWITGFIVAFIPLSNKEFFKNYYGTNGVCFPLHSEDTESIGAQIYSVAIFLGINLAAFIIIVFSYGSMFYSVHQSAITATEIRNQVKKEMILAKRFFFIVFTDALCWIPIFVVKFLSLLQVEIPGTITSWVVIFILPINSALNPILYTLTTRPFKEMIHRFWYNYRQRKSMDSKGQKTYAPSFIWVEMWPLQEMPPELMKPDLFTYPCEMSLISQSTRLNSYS
RXFP1 ag: activates the human relaxin receptor RXFP1. AID 2676. 370,000 compounds, 0.3% hits. Q9HBX9. HEK293T-RXFP1 cAMP TR-FRET, 30 min; response scale: percent of porcine relaxin response, buffer zero. Potency, µM (top dose mostly 57.5 µM), most hits filed as activators; active = well fitted activation curve with a large enough effect; inconclusive = small, poorly fitted or top-dose-only effect; also: nearly all actives have a fitted effect of over 60% in size
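Agonist response is measured as cAMP accumulation in an RXFP1-transfected HEK293T line under PDE4 inhibition. Values are scaled between buffer-only and 29 nM porcine relaxin, and EC50s come from standard Hill equation fits.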
gsp agonist: agonists of gsp mutant (McCune-Albright syndrome); gsp mutant cells, cAMP HTRF, 30 min; Potency, µM (titrated, usually from 76.9 µM), actives largely listed as activators; 340,000 compounds, 0.13% hits; AID 624287; active = well fitted activation curve with a large enough effect; inconclusive = small, poorly fitted or top-dose-only effect, or another doubt; inactive = no such curve, though single readings can be large or run the other way; cell line not stated here;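 also: phosphodiesterase inhibitor Ro 20-1724 added with compounds to block cAMP breakdown; nearly all actives have a fitted effect of over 60% in size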
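Cells in DMEM/10% FBS with G418 were pretreated with compounds in DMSO plus […] (300 uM stock) for 30 min at 37C. cAMP was measured by HTRF (cAMP-d2 plus anti-cAMP antibody-K) after 30 min at room temperature.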
Large screens that a line does not name were inactive; ! = repeats disagree. Most compounds without a hit are left out; they make up all but 1.2% or so of the library.

CC(=O)c1cccc(NC(=O)Nc2ccc3c(c2)N(C)C(=O)CS3)c1	gsp antagonist inconclusive, RXFP1 antag -72
Cc1ccc(C)c(N2CCN(C(=O)c3c4c(nc5ccccc35)C(=O)N(C3CCCCC3)C4)CC2)c1	none (no result: gsp antagonist, pAkt inh, gsp agonist)
CC(NC(=O)C(=O)N1CCCCC1)C(c1cccs1)N1CCN(Cc2ccccc2)CC1 (configuration not stated)	RXFP1 antag -66, gsp agonist inconclusive
Cc1cc(OCC(=O)Nc2ccc3oc(-c4ccncc4)nc3c2)ccc1Cl	gsp antagonist 50µM (no result: pAkt inh)
Nc1ncnc2c1ncn2Cc1c(F)cccc1Cl	none (no result: gsp antagonist, pAkt inh, RXFP1 ag, gsp agonist)
NC(=O)c1c(NC(=O)COC(=O)CSc2nnc(-c3ccc(Cl)cc3)o2)sc2c1CCC2	pAkt inh -104.3%
O=C(COC(=O)c1cccnc1SCC(=O)NCc1ccccc1)NCc1ccccc1	pAkt inh -89%, RXFP1 ag inconclusive, gsp agonist inconclusive
CCC(C)C(=O)Nc1ccc([N+](=O)[O-])cc1OC (configuration not stated)	none
Nc1c(NC/C=C\COc2cc(CN3CCCCC3)ccn2)c(=O)c1=O	none (no result: gsp antagonist, pAkt inh, RXFP1 ag, gsp agonist)
CC(=O)N[C@@H](CCC(N)=O)C(=O)O	none (no result: gsp antagonist, pAkt inh, RXFP1 ag, gsp agonist)
O=C1C2CC=CCC2C(=O)N1c1ccc(N2CCN(c3ccccn3)CC2)c([N+](=O)[O-])c1 (configuration not stated)	gsp antagonist 22µM
O=C(NCC(c1ccc2c(c1)OCO2)N1CCN(c2ccccc2)CC1)c1ccccc1 (configuration not stated)	none (no result: gsp antagonist, pAkt inh, gsp agonist)
Cc1cc(OCc2ccccc2)ccc1/C(O)=C1/C(=O)C(=O)N(Cc2cccnc2)C1c1ccncc1 (configuration not stated)	RXFP1 ag 25µM
O=C(c1ccc(Br)o1)N1CCN(C/C=C/c2ccccc2)CC1	pAkt inh -109%
O=C(/C=C1\NC2(CCCC2)Cc2ccccc21)N1CCOCC1	none
O=C(C1COc2ccccc2O1)N1CCN(c2nc3ccc(F)cc3s2)CC1 (configuration not stated)	none (no result: gsp antagonist, pAkt inh, gsp agonist)
COc1ccc(C)cc1NC(=O)Cn1c(=O)ccc2cc(S(=O)(=O)N3CCC(C)CC3)ccc21	none (no result: gsp antagonist, pAkt inh, gsp agonist)
O=C(c1ccc(COc2ccccc2Br)o1)N1CCN(c2ccccn2)CC1	none (no result: pAkt inh)
Nc1ccc2nc(SCc3ccc([N+](=O)[O-])cc3)sc2c1	none
N=C(N)SCc1cn(-c2ccccc2)nc1-c1ccc(Br)cc1	RXFP1 antag -79 (no result: gsp antagonist)
CN(Cc1ccccc1)C(=O)c1ccccc1C(=O)O	gsp agonist inconclusive
CCOC(=O)N1CCN(C(=O)CCS(=O)(=O)c2ccc3c(c2)CC(C)N3C(=O)CC)CC1 (configuration not stated)	gsp antagonist inconclusive, RXFP1 antag -92 (no result: pAkt inh)
CC(C)(C)NCC(O)COc1ccc(NC(=O)NC2CCCCC2)cc1 (configuration not stated)	none (no result: gsp antagonist, pAkt inh, RXFP1 ag, gsp agonist)
Cc1[nH]c(=O)[nH]c(=O)c1S(=O)(=O)N1CCCC(C(=O)N2CCN(c3ccccc3Cl)CC2)C1 (configuration not stated)	pAkt inh -124.4%
O=S(=O)(/N=S1\CC=CCN1S(=O)(=O)c1ccccc1)c1ccccc1 (configuration not stated)	gsp antagonist 50µM, RXFP1 antag -110 (no result: RXFP1 ag)
Cc1nc2cc(-c3cccc(F)c3)nn2c(C)c1CCC(=O)Nc1ccccc1C(N)=O	none (no result: gsp antagonist, pAkt inh, RXFP1 antag, gsp agonist)
Cn1c(N)c(C(=O)CSc2nc(N)cc(=O)[nH]2)c(=O)n(C)c1=O	none
Cc1ccc(O)c(N=CC2=C(O)c3ccccc3C2=O)c1	RXFP1 ag 28.2µM, gsp agonist inconclusive
Cc1nc2cc(NC(=O)c3ccc(S(=O)(=O)N(C)c4ccccc4)cc3)ccc2o1	gsp antagonist 31.6µM
COc1ccc(/C=N/NC(=O)c2nnn(-c3nonc3N)c2-c2cccs2)cc1OC	none
CCc1ccc(NCc2cc3ccc(OC)cc3n(CC(=O)Nc3cccc(Cl)c3C)c2=O)cc1	none (no result: gsp antagonist, pAkt inh, RXFP1 antag, gsp agonist)
COc1cc(/C=C2/C(=O)c3cccc([N+](=O)[O-])c3C2=O)c(Br)cc1O	gsp antagonist 35µM
O=C(CCCn1ccc2cc(S(=O)(=O)N3CCCC3)ccc21)NCc1ccc(Cl)cc1	none (no result: gsp antagonist, pAkt inh, gsp agonist)
O=C(Nc1ccc(O)cc1C(=O)O)c1ccc2c(c1)C(=O)N(Cc1ccco1)C2=O	gsp antagonist 32µM (no result: pAkt inh)
COc1ccc(/C=N/n2cnnc2SCc2ccccc2)cc1	pAkt inh -110%
COc1ccc(C(O)P(=O)(O)CCc2ccccc2)cc1 (configuration not stated)	pAkt inh -109%
CCn1c(/C=C/c2cc[n+](C)cc2)nc2ccccc21	RXFP1 ag 28.2µM, gsp agonist inconclusive
CCOC(=O)c1ccc(NC(=O)Cn2cc(C(=O)c3ccc(CC)cc3)c(=O)c3ccc(C)nc32)cc1	RXFP1 ag 31.6µM (no result: gsp antagonist, pAkt inh, gsp agonist)
Cc1ccc2nc(-c3ccccc3)cc(C(=O)N(C)CC(=O)Nc3ccccc3Br)c2c1	gsp antagonist inconclusive, RXFP1 antag -75
CN(CC(=O)NC1CCCC1)S(=O)(=O)c1cccc(Cl)c1	none (no result: RXFP1 ag)
CCn1c(SCC(=O)NCCOC)nc2sc(C)c(C)c2c1=O	none (no result: gsp antagonist, pAkt inh, RXFP1 antag, gsp agonist)
CC(=O)Nc1ccc(S(=O)(=O)N2CCC(C(=O)N[C@@H](C)C(=O)NC3CCCC3)CC2)cc1	gsp antagonist 50µM
CCn1c(=O)c2sccc2n2c(CCCC(=O)NCc3cccnc3)nnc12	RXFP1 ag 17.8µM, gsp agonist inconclusive
CC(C)Oc1cccc(C(=O)C2CCCN(Cc3cnc(N4CCOCC4)s3)C2)c1 (configuration not stated)	RXFP1 antag -65
COCCCNC(=O)/C(C#N)=C/c1ccc(F)cc1	none
COc1cc(/C=C2/SC(=O)NC2=O)ccc1OCc1ccccc1	gsp antagonist 32µM
CN(c1ccccc1)S(=O)(=O)c1cccc(NC(=O)c2cc(=O)c3ccccc3o2)c1	gsp antagonist 39.8µM
COc1ccc(S(=O)(=O)N(C(=O)c2ccco2)c2cc3sc(=O)oc3c3ccccc23)cc1	RXFP1 antag inconclusive
COCCNC(=O)c1cn(C)c2ccc(S(=O)(=O)N3CCCC3)cc2c1=O	gsp antagonist 50µM (no result: pAkt inh)
COc1ccc(NC(=O)c2sc3nc(N4CCOCC4)c4c(c3c2N)CCCC4)cc1	none (no result: gsp antagonist, RXFP1 ag)
Nc1c(O)ccc2c1C(=O)c1ccccc1C2=O	gsp antagonist 25µM, RXFP1 antag -80
COc1cccc(-c2nnc(SCC(=O)Nc3ccc4c(c3)OCCO4)n2Cc2ccco2)c1	pAkt inh -114%
CCSc1ccccc1C(=O)Nc1ccc([N+](=O)[O-])cc1OC	gsp antagonist 40µM
CCOc1ccc(-c2nonc2NC(=O)c2oc3cc(C)ccc3c2C)cc1	RXFP1 antag -65.9 (no result: gsp antagonist, pAkt inh, gsp agonist)
O=C1NC(=S)SC1=Cc1ccc(Cl)cc1	gsp antagonist 28µM (no result: RXFP1 ag)
COc1ccc(-c2nn(C)c3sc(C(=O)Nc4cc(OC)c(OC)c(OC)c4)cc23)cc1OC	none (no result: gsp antagonist, pAkt inh, gsp agonist)
COc1ccc(C(=O)C2CCCN(Cc3cnc(N4CCOCC4)s3)C2)cc1F (configuration not stated)	none
COc1cc(C(=O)Nc2ccc3oc(-c4cccnc4)nc3c2)cc(OC)c1OC	none
Cc1ccc(CCNC(c2ccc(F)cc2)c2nnc(-c3ccccc3Cl)o2)cc1 (configuration not stated)	none (no result: gsp antagonist, pAkt inh, gsp agonist)
Cc1sc2ncnc(N3CCC(C(=O)NNC(=O)c4ccccc4Cl)CC3)c2c1C	none
O=C(COC(=O)c1n[nH]c2ccccc12)Nc1ccccc1F	none (no result: RXFP1 ag)
